Screens as filed in PubChem.
G9a block: blocks human histone lysine methyltransferase G9a. Q96KQ7. G9a H3K9 monomethylation, AlphaScreen, 2 h. Potency, µM (series often up to 102 µM), usual class: inhibitors. 350,000 compounds, 8.8% hits; further: nearly all actives have a fitted effect of over 75% in size
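Chemiluminescent proximity detection of H3K9 monomethylation, read after 10 min bead incubation in the dark. Reaction: 20 nM G9a, 500 nM biotin-H3K9 peptide, 20 uM SAM cofactor, 2 h, room temperature, following 15 min enzyme-compound preincubation.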
GLS inhibitor: blocks human kidney-isoform glutaminase activity; 410,000 compounds, 0.21% hits; Potency, µM (doses to about 45.5 µM), most hits filed as inhibitors; AID 624170; GLS enzymatic activity, qHTS titration
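Glutamate formation by hKGA was monitored fluorometrically using coupled glutamate oxidase, HRP and Amplex Red. Substrate was added as 1 mM L-glutamine solution; incubation was 30 min at RT after an initial read.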
BAZ2B block: BAZ2B (human) inhibition | Q9UIF8 | AlphaScreen BAZ2B-H3K14Ac peptide displacement | Potency, µM (titrated, usually from 114 µM), hits mostly inhibitors | 360,000 compounds, 4.4% hits; further: nearly all actives have a fitted effect of over 60% in size
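AlphaScreen luminescence quantifies BAZ2B engagement of H3K14Ac peptide; the protein and biotinylated peptide are both at 50 nM final, buffer PBS pH 7.4 with 0.01% Tween-20, all steps at room temperature.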
HP1b chromo inh: blocks HP1-beta chromodomain binding to methylated histone tails; P83916; AlphaScreen HP1-beta / biotin-H3K9me3 peptide binding; Potency, µM (doses to about 114 µM), usual class: inhibitors; 390,000 compounds, 0.56% hits; AID 540317; further: nearly all actives have a fitted effect of over 70% in size
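AlphaScreen: HP1-beta (50 nM) preformed 30 min with biotin-H3(1-18)K9me3 peptide (50 nM) in PBS pH 7.4, 0.01% Tween-20. Compound added for 30 min at RT, then streptavidin donor/nickel chelate acceptor beads (10 ug/mL) for 30 min.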
JMJD2A Tudor: JMJD2A Tudor domain (human) inhibition; O75164; AlphaScreen JMJD2A-Tudor / H3K4me3 peptide binding; Potency, µM (doses to about 114 µM), usual class: inhibitors; 390,000 compounds, 4.4% hits; AID 504339; further: nearly all actives have a fitted effect of over 50% in size
ME-1 prolif: inhibitors of ME-1 leukemia cell proliferation, CBFb-RUNX1 project | 140 compounds, 20% hits | Potency, µM (titrated, usually from 56.1 µM), hits mostly inhibitors | shares compounds with BAZ2B block | ME-1 cell proliferation, ATP luminescence, 48 h
Numbers stand for hits; 0 = inactive; ? = inconclusive; - = no result shown; ! = not confirmed by another sample; [ ] = another dose, or the depositor's remark. Only some compounds are listed: those with a hit (about 10% of all), similar ones and a draw of the others. The call rests on the fitted dose curve; in most records, active means well fitted curve in the direction sought with a large enough effect; inconclusive means small, poorly fitted or top-dose-only effect, or another doubt; inactive means no such curve, though single readings can be large; an effect the other way counts as inactive or inconclusive.

SMILES	G9a block	GLS inhibitor	BAZ2B block	HP1b chromo inh	JMJD2A Tudor	others
Cc1ccc(C)c(N2CCN(c3ncnc4onc(C)c34)CC2)c1	0	0	0	0	0
O=C1CN=C(c2ccccc2)c2cc(Cl)ccc2N1Cc1ccc(Cl)cc1	0	0	0	0	0
CC1=C(C)CC2(C(=O)NC(=S)NC2=O)C(C)C1 (centres undefined)	-	0	-	0	0
CCCCc1ccc(C(=O)O)nc1	6µM!	0	4µM	0	0	ME-1 prolif=?
O=C(O)CN1C(=O)CN=C(c2ccccn2)c2cc(Cl)ccc21	0	0	50.1µM	0	25.1µM
C=C1CC[C@H](O)C/C1=C/C=C1\CCC[C@]2(C)[C@H]1CC[C@H]2[C@@H](C)CCCC(C)C	0[21.5 µM]	-	-	-	-	ME-1 prolif=0
S=C(SSC(=S)N1CCCCC1)N1CCCCC1	-	0	-	-	-
COC(=O)C1=C(c2ccc(OC)c(OC)c2)C[C@@H]2CC[C@H]1N2C(=O)NCc1cccc2ccccc12	0[0.501 µM]	0	0	0	0
COc1cc(/C=C2/C(=O)N(c3ccccc3)N=C2C)ccc1OS(=O)(=O)c1ccccc1	35µM	-	28µM	-	-
Cc1cc(/C=C2\C(=O)NC(=O)N(c3cccc(F)c3)C2=O)c(C)n1-c1ccc(C(=O)O)c(Cl)c1	35µM	?	?	0	0
O=c1[nH]c(=S)n(C2CC2)c(O)c1C=Nc1ccc2c(c1)OCO2	71µM	0	0	0	0
Cc1ccc(/C=C2\C(=O)NC(=O)N(Cc3ccccc3Cl)C2=O)o1	12.6µM	0	31.6µM	0	0
COc1ccc(CCn2c(O)c(/C=N/NC(=O)c3ccncc3)c(=O)[nH]c2=O)cc1OC	0	0	?	0	0
Cc1ccccc1-n1c(O)c(/C=N/Nc2nc3c(c(=O)n(C)c(=O)n3C)n2C)c(=O)[nH]c1=S	?	0	?	0	?
CCOP(=O)(OCC)c1cccc(P(=O)(c2ccccc2)c2ccccc2)c1O	0	0	0	0	0
Cc1ccccc1-n1c(O)c(/C=N/NC(=O)c2ccccc2O)c(=O)[nH]c1=S	0	?	45µM	0	0[11.4 µM]
O=C1NC(=O)C(CCc2ccncc2)(CCc2ccncc2)C(=O)N1Cc1ccc(F)cc1	-	0	0	0	0
CCCCCOc1c(OC)ccc2cc(C(=O)NCc3ccc4c(c3)OCO4)c(=O)[nH]c12	0	-	-	-	-
c1ccc2c(c1)c1cccc3ccc4cccc2c4c31	0[0.501 µM]	0	0	0	0
CCn1nc(-c2ccccc2)nc2c(=O)n(C)c(=O)nc1-2	?	0	0	0	0	ME-1 prolif=11µM
C[C@@H]1C(=O)O[C@H]2C[C@@]34[C@H]5C[C@@H](C(C)(C)C)[C@]36[C@@H](OC(=O)[C@@H]6O)O[C@@]4(C(=O)O5)[C@]21O	0	0	0	0	0
CCN(CCO)c1ccc(N=Cc2c(O)n(C)c(=S)[nH]c2=O)cc1	35µM	0	56µM	0	?
CN1C(=O)N(C)C(=O)C(NS(=O)(=O)c2ccc(N)cc2)(c2ccccc2)C1=O	-	0	-	0	0
Cc1ccc(S(=O)(=O)Oc2ccccc2C=C2C(=O)N(C)C(=O)N(C)C2=O)cc1	-	0	0	0	0
COc1ccc(CCN(C)Cc2ccc(F)cc2F)cc1OC	10µM	0	?	?	3.98µM
SMILES	G9a block	GLS inhibitor	BAZ2B block	HP1b chromo inh	JMJD2A Tudor	others
O=C(N/N=C/c1c(O)n(-c2ccccc2)c(=S)[nH]c1=O)c1ccccc1	0	0	45µM	0	45µM
C[C@]12CCC3C(CC[C@H]4C[C@@H](O)CC[C@]34C)C1CC[C@@H]2OC(=O)[C@H](N)CCCCN (some centres undefined)	-	0	-	0	0
CN1C(=O)C(=Cc2ccccc2OCc2ccc(Cl)cc2)C(=O)N(C)C1=O	0	0	0	0	0
CC1CCN(C(CC(=O)c2ccccc2)C(=O)c2ccccc2)CC1 (centres undefined)	-	?	-	?	20µM
COc1cc(C(=O)OC2C[C@H]3CC[C@@H](C2)N3)ccc1O (some centres undefined)	39.8µM	0	0	0	0
CN(N=O)c1cc(O)ccc1O	0.6µM	-	-	?	6.3µM	ME-1 prolif=40µM
C[C@@H]1O[C@@H](O[C@H]2C[C@@H](O)[C@@]3(CO)[C@H]4[C@H](O)C[C@]5(C)[C@@H](C6=CC(=O)OC6)CC[C@]5(O)[C@H]4CC[C@@]3(O)C2)[C@@H](O)[C@H](O)[C@H]1O	0	0	-	-	-
O=C(CN1CCCCC1)NNC(=O)c1cccc(Br)c1	0	0	0	0	0
Cc1nc(-c2ccc(-c3ccc(C(=O)N4CCc5cc6c(cc54)C4(CCN(C)CC4)CO6)cc3)c(C)c2)no1	0[12.7 µM]	-	-	-	-
O=S(=O)(Nc1c(O)ccc2ccccc12)c1ccc(F)cc1	-	0	-	?	?
CC(C)c1ccc(N2C(=O)NC(=O)/C(=C/c3cnc(-c4ccccc4)nc3)C2=O)cc1	3.5µM	0	?	0	89µM
CC[C@H](C)/C=C(C)/C=C/C1=CC2=C(Cl)C(=O)[C@@](C)(OC(C)=O)C(=O)C2=CO1	-	0	-	50.1µM	56.2µM
Cc1ccc(NC(=O)Cn2c(=O)cc(-c3ccccc3)c3c(C)nn(C)c32)c(Cl)c1	0	0	0	0	0
Cc1ccc(-n2c(C)cc(/C=C3/C(=O)NC(=O)N(Cc4ccco4)C3=O)c2C)cc1	?	0	35µM	0	?
COc1cc(C(=S)N2CCOCC2)cc(OC)c1OC(=O)Cc1ccccc1	44.7µM	0	0	0	0
O=C1/C(=C/c2cc3c(cc2Cl)OCO3)N2CCC1CC2	0	-	0	-	-
C=C[C@@H]1C2=CCOC(=O)C2=CO[C@H]1O[C@@H]1O[C@H](CO)[C@@H](O)[C@H](O)[C@H]1O	0[2.33 µM]	0	0	0	0
Cc1ccccc1-n1c(C)cc(/C=C2/C(=O)NC(=O)N(Cc3ccco3)C2=O)c1C	?	0	?	0	28µM
CCOCCCNC(=O)c1c[nH]c2ccc(S(=O)(=O)N(C)c3ccc(Cl)cc3F)cc2c1=O	0	0	0	0	0
Oc1c(Br)c(Br)c(Br)c(Br)c1Br	0[0.501 µM]	0	56.2µM	0	?
CCOc1ccc(C=C2C(=O)NC(=S)NC2=O)cc1OCC	-	0	-	0	?
COc1ccc(CN2C(=O)NC(=O)/C(=C/c3ccc([N+](=O)[O-])o3)C2=O)cc1	7.08µM	-	14.1µM	-	-
Cc1cccc(-n2c(O)c(/C=N/Nc3nc4c(c(=O)n(C)c(=O)n4C)n3C)c(=O)[nH]c2=S)c1	?	0	?	0	?	ME-1 prolif=0
C#C[C@]1(OC(=O)CCCCCC)CC[C@H]2C3CCC4=CC(=O)CC[C@@H]4[C@H]3CC[C@@]21C (some centres undefined)	-	0	-	-	-
